Measurements taken from PubChem BioAssay AID1851 (National Center for Advancing Translational Sciences (NCATS), 2009).
In all, about 16,000 compounds went through this assay and about 5,800 (36%) were called active. Not shown: some 23% with an inconclusive outcome. Calls follow the shape of the dose curve; as a rule, active = well fitted curve in the direction sought with a large enough effect; inconclusive = small, poorly fitted or top-dose-only effect, or effect the other way; inactive = no such curve, though single readings can be large or run the other way. The list shows a part of the results.

These molecules were tested against Cytochrome P450 2C19 (Homo sapiens) (UniProt P33261) (assay: Cytochrome panel assay with activity outcomes). Conditions: recombinant CYP, pro-luciferin dealkylation, luminescence, p450-cyp2c19; series mostly up to 57.1 µM.
Cytochrome P450 2C19 (Homo sapiens), sequence (P33261 whole entry, looked up): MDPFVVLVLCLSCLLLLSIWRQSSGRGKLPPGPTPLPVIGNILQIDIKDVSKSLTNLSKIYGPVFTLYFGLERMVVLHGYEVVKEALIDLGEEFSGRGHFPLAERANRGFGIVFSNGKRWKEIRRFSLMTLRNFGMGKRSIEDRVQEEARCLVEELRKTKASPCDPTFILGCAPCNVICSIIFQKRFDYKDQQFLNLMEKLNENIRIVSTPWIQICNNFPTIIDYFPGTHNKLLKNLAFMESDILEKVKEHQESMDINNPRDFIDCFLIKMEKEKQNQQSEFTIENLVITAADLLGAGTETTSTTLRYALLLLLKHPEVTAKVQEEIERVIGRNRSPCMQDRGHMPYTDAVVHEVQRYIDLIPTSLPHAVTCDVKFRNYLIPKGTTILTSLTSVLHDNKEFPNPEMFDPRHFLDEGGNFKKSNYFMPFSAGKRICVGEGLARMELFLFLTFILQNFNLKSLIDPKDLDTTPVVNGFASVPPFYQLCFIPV
% is scaled to controls: 0 for no effect and ±100 for the full control effect.

AC50, active:
CCN1C(=O)C(CC(=O)Nc2ccc(OC)cc2)N(Cc2cccs2)C1=S (stereo unspecified) 0.355 µM, Cc1ccc2nc(N3CCN(S(=O)(=O)c4ccc5c(c4)OCCO5)CC3)c(C#N)cc2c1 2.51 µM, FC(F)(F)c1ccc(N2CCOCC2)c(Nc2nc3ccccc3n3cnnc23)c1 3.55 µM, Cc1ccc(-c2ccc(/C=N/NC(=S)Nc3ccccc3)o2)cc1[N+](=O)[O-] 7.94 µM, O=C(NCc1ccc2c(c1)OCO2)C1CC(c2cccc(Br)c2)=NO1 (stereo unspecified) 11.2 µM, O=S(=O)(c1ccccc1)N1CCC[C@@]2(CCN(Cc3nccs3)C2)C1 7.94 µM, CCNc1ncc2ncc(=O)n(Cc3cccc(OC)c3)c2n1 2 µM, Cc1ccc(-c2noc(CN3CCN(C(c4ccccc4)c4ccccc4)CC3)n2)cc1 17.8 µM, CCCN=C(N)NCCC[C@H](N)C(=O)O 2 µM, CCOC(=O)c1sc(C)c(C(=O)NCC(C)(C)CN(C)C)c1N 28.2 µM, Cn1c(-c2ccc(F)cc2)cnc1NCc1ccc(F)cc1 2.51 µM, Cc1cccc(CNc2ncnc3ccc(-c4ccc5c(c4)OCO5)cc23)c1 5.01 µM, CC(C)(C)c1nnc(NC(=O)c2cc(-c3ccccc3)nc3ccccc23)s1 5.01 µM, Cn1ncc2c(NCCc3ccccc3)nc(Cl)nc21 0.126 µM, N#Cc1cccc(-c2nccc(NCc3cccs3)n2)c1 3.98 µM, N=C1[C@@H](O)[C@]2(I)c3ccccc3N3C(=N)[C@H](O)[C@@H]4c5ccccc5N1[C@@H]4[C@@H]32 3.16 µM, CSc1nc(NC2CCCC2)c([N+](=O)[O-])c(NC2CCCC2)n1 5.01 µM, CC(C)Cn1c(-c2nn(C)cc2Cl)n[nH]c1=S 15.8 µM, COCCN1CN=C(Nc2nc3ccccc3s2)NC1 14.1 µM, O=C1CCN(S(=O)(=O)c2ccccc2)N1 17.8 µM, O=C(O)[C@@H]1C[C@@H](C(=O)O)N1 25.1 µM, CCC(NC(=O)c1ccccc1NC(=O)c1ccco1)C(=O)NC1CCCCC1 (stereo unspecified) 15.8 µM, O=C(OCCNC(=O)c1ccc2ccccc2n1)c1ccc(F)cc1 7.94 µM, O=Nc1c(O)n(Cc2cccc(Cl)c2)c2ccccc12 3.55 µM, COc1cc(/C=C(/NC(=O)c2ccccc2)C(=O)Nc2ccccc2)c([N+](=O)[O-])cc1OC 15.8 µM, O=C(Nc1ccn(Cc2ccccc2F)n1)c1ccc(COc2cc(Cl)ccc2Cl)o1 0.708 µM

AC50, inactive:
CC(=O)N[C@@H](C(=O)O)C(C)(C)SN=O, CC(C)NC[C@H](O)c1ccc2ccccc2c1, COc1ccc(C(=O)COC(=O)c2ccc(NC(=O)c3ccccc3)cc2)cc1, CC(C)[C@@H]1NC(=O)[C@H](CCCCN)NC(=O)[C@H](Cc2c[nH]c3ccccc23)NC(=O)[C@H](Cc2ccc(O)cc2)NC(=O)[C@H](C)N(C)C(=O)[C@H](Cc2ccccc2)NC1=O, Nc1ccc(S(=O)(=O)Nc2ccccn2)cc1, CN(C)N1C(N)=C(C#N)C(c2cccnc2)C2=C1CC(C)(C)CC2=O (stereo unspecified), Cn1c(-c2ccc(CN3CCCCC3)o2)nc2ccccc21, CC1(C)Cc2c(sc3c2C(=O)N(c2ccccc2)C2=NCCN23)CS1, Cn1c(=O)c(-c2ccc(Cl)cc2)nc2cnc(Oc3ccccc3)nc21, OCCN=C1CCCc2c1[nH]c1ccc(Br)cc21, c1ccc2c(N3CCOCC3)nc(-c3ccoc3)nc2c1, COCC(=O)N1CCC2(CCCN(C(=O)Nc3cccc(C#N)c3)C2)CC1, CC1(C)C(=O)N(CCN2CCC(C(=O)c3ccc(F)cc3)CC2)c2ccccc21, COc1ccc(CCN(C)Cc2ccc(OCc3ccccc3)c(OC)c2)cc1OC, COC(=O)N1CCC2(CC1)CN(c1ccccn1)C2, CCOc1cc(CN2CCN(c3ccc(C(C)=O)cc3)CC2)ccc1OC, O=C(O)CCC(=O)N1CCOc2ccc(Cl)cc21, CS(=O)(=O)Nc1cccc(-c2ccc3ncnc(N4CCOCC4)c3c2)c1, COCCNC(=O)CCn1nc(-c2ccc(Cl)cc2)ccc1=O, O=C(Nc1nnc(CCS(=O)(=O)c2ccc(Br)cc2)s1)c1ccc([N+](=O)[O-])cc1, CCCC[C@@H]1C[C@H]1C(NC(=O)c1ccc(-c2ccccc2)cc1)c1ccc(-c2ccccc2)cc1 (stereo partly specified), O=c1[nH][nH]c(C(F)(F)F)c1C=Nc1ccccc1, CCN1CCc2nc(N)oc2CC1, Cc1ccnc(NS(=O)(=O)c2ccc(N)cc2)n1, CCN1CCC[C@H]1CNC(=O)c1c(OC)ccc(Br)c1OC, CC(C)NC[C@@H](O)COc1ccc(CCOCC2CC2)cc1, Cc1noc(C)c1-c1nccc(N2CCN(C)CC2)n1, COc1ccc(S(N)(=O)=O)cc1C(=O)NCCCN1CCN(c2ccc(C)cc2)CC1

activity, negative = inhibition, inactive:
CCN1C(=O)[C@H]2[C@H]3[C@H](O)[C@H](O)C/C(=N/O[C@@H]4O[C@@H](COC(C)=O)[C@@H](OC(C)=O)[C@@H](OC(C)=O)[C@H]4OC(C)=O)[C@H]3CC[C@@H]2C1=O 16.6% [at 11.4 µM], CO[C@H]1COC(=O)[C@H](C)COC(=O)C/C=C\[C@@H](C)[C@H](OC)COC(=O)C/C=C\[C@@H]1C -42.3% [at 11.4 µM], OCCCSCCO 18.7% [at 11.4 µM], FC(F)(F)c1cccc(-c2nc3nc(Cl)c(Cl)nc3[nH]2)c1 -19.6% [at 11.4 µM], O=S(=O)(O)[C@@H](CO)c1ccccc1 (tested in a mixture with another compound) -9.78% [at 11.4 µM], O=[N+]([O-])c1nccn1C[C@H](O)CN1CCCCC1 22.6% [at 11.4 µM], CC(C)(N=NC(C)(C)C(=N)N)C(=N)N 41.9% [at 11.4 µM]
